PABP1 MLLE inh – inhibitors of PABP1 MLLE–PAM2 peptide binding, primary screen, biochemical, fluorescence polarization, FITC-PAM2, GST-MLLE | inhibition, % at 20 µM | hit rate 0.36% among 360,000 | Polyadenylate-binding protein 1 (Homo sapiens), P11940; in the data active means inhibition above about 35%, passing the limit was not always enough;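 further: plate controls were DMSO wells with GST-MLLE for no effect and wells lacking GST-MLLE protein for full effect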
eIF4H FP inh – human eIF4H binding inhibitors, primary screen, translation initiation inhibitor project, biochemical, uHTS, fluorescence polarization. Eukaryotic translation initiation factor 4H (Homo sapiens), Q15056. eIF4H fluorescence polarization binding assay. inhibition, % at 35 µM. hit rate 0.94% among 290,000. AID 2012, 2009;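 further: calls also rest on retests at 20 µM and on dose response follow-up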
APOBEC3A inh – APOBEC3A ssDNA deaminase inhibitors, primary screen, selectivity assay for APOBEC3G inhibitor project, biochemical, FAM/TAMRA oligo cleavage fluorescence; DNA dC->dU-editing enzyme APOBEC-3A (Homo sapiens), P31941; recombinant A3A, FAM/TAMRA ssDNA deamination fluorescence; inhibition, % at 20 µM; hit rate 0.41% among 330,000;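 active means at least 40% inhibition at 20 µM here, with at most 30% in a related deaminase screen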;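 further: plate controls were A3A with DMSO for no effect and wells lacking A3A enzyme for full effect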
Target sequence (P31941 whole entry, looked up): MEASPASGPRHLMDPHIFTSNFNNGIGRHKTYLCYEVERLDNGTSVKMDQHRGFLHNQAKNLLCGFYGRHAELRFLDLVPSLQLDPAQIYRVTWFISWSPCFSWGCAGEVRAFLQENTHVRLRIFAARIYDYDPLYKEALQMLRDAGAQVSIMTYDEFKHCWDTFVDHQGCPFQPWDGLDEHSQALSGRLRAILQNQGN
A3G deaminase – APOBEC3G DNA deaminase inhibitors, primary screen, biochemical, fluorescence, single-stranded DNA substrate, uHTS; DNA dC->dU-editing enzyme APOBEC-3G (Homo sapiens), Q9HC16; recombinant A3G, ssDNA deamination FAM/TAMRA fluorescence; inhibition, % at 20 µM; hit rate 0.28% among 330,000;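 active means inhibition of at least 40% at 20 µM, with no more than 30% in the related APOBEC3A deaminase screen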;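 further: plate controls were DMSO wells with A3G for no effect and wells lacking A3G enzyme for full effect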
Target sequence (Q9HC16 whole entry, looked up): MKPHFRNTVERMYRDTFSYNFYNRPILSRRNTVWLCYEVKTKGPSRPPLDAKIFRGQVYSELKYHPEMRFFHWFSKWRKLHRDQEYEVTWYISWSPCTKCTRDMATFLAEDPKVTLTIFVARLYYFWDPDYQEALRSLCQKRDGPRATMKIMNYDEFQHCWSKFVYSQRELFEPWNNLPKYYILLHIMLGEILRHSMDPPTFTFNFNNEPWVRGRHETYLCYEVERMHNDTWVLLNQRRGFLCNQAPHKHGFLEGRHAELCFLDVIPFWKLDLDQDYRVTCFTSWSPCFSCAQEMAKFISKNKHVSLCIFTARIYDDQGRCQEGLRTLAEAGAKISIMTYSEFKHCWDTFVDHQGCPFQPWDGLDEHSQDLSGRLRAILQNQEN
PHOSPHO1 block – PubChem AID 1565. hit rate 1.1% among 290,000. inhibition, % at 13.3 µM. recombinant PHOSPHO1, absorbance phosphatase assay; in the data active means inhibition above about 60%
PABP polyA inh – PABP poly(A) RNA binding inhibitors, primary screen, biochemical, fluorescence polarization, uHTS. AID 2014, 2009. calls only at 35 µM. Polyadenylate-binding protein 1 (Homo sapiens), P11940. hit rate 1% among 290,000;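 further: calls also rest on retests at 20 µM and on dose response follow-up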
APOBEC3A confirm – APOBEC3A deaminase inhibitors, retest, confirmation, selectivity assay for APOBEC3G inhibitor project, biochemical, single concentration, fluorescence readout; recombinant A3A, ssDNA deaminase UDG fluorescence assay; AID 493151, 2011; shares compounds with APOBEC3A inh; hit rate 63% among 1,400; inhibition, % at 20 µM;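 active means inhibition reaching a set limit, 80% of the first screen's cutoff, at 20 µM in any replicate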;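 further: plate controls were DMSO wells with A3A for no effect and wells lacking A3A enzyme for full effect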
UDG ctr A3A – E. coli UDG inhibitors, confirmation, counter-screen for APOBEC3A inhibitor project, biochemical, single concentration, fluorescence, FAM/TAMRA oligo; shares compounds with APOBEC3A inh; UDG counterscreen, FAM/TAMRA uracil oligo fluorescence; inhibition, % at 20 µM; 1,000 tested, under 10 active
Active calls of the source: *. Compounds with a hit are over-represented: about 2.6% of the library has one in this group of screens. Unless noted, how the calls were made is not given here.

Results for CC[n+]1c(/C=C/N(C)c2ccccc2)n(-c2ccccc2)c2ccc(-c3nc4ccccc4s3)cc21 ?
PABP1 MLLE inh: -159; eIF4H FP inh: -2; APOBEC3A inh: 61*; A3G deaminase: 5; PHOSPHO1 block: -155; PABP polyA inh: inactive; APOBEC3A confirm: 48*

What do the screens show for `COC(=O)C1CCN(c2ccc(C(N)=O)cc2[N+](=O)[O-])CC1`?
PABP1 MLLE inh: -2; eIF4H FP inh: -13; APOBEC3A inh: -2; A3G deaminase: -11; PHOSPHO1 block: 1; PABP polyA inh: inactive

Results for Cc1ccc(C(=O)C(C(=O)/C=C/c2ccccc2)=C2SCCCS2)cc1 ?
PABP1 MLLE inh: -2; eIF4H FP inh: -6; APOBEC3A inh: -3; A3G deaminase: -3; PHOSPHO1 block: 6; PABP polyA inh: inactive

What do the screens show for `CCC(C)c1ccc(S(=O)(=O)N2CCN(CC(O)COCC3CCCO3)CC2)cc1` (stereo not given)?
PABP1 MLLE inh: 1; APOBEC3A inh: 55*; A3G deaminase: -9; APOBEC3A confirm: -11; UDG ctr A3A: 1

Results for COC(=O)C1=C(C)N(Cc2ccccc2)C(=NCCc2ccccn2)N[C@H]1c1cccc(F)c1 ?
PABP1 MLLE inh: -77; eIF4H FP inh: 24*; APOBEC3A inh: 48*; A3G deaminase: 15; PHOSPHO1 block: -131; PABP polyA inh: active; APOBEC3A confirm: 63*; UDG ctr A3A: -4

How did O=C(/C=C/c1ccccc1Cl)Nc1ccncc1 do in these assays?
PABP1 MLLE inh: -1; eIF4H FP inh: -5; APOBEC3A inh: -17; A3G deaminase: -6; PHOSPHO1 block: 5; PABP polyA inh: inactive

How did CCOc1ccc(C(Nc2cccnc2)c2cc(Cl)c3cccnc3c2O)cc1 (stereo not given) do in these assays?
PABP1 MLLE inh: 29; eIF4H FP inh: inconclusive; APOBEC3A inh: 0; A3G deaminase: -5; PHOSPHO1 block: 17; PABP polyA inh: inconclusive

How did COc1ccc(CCNC(=O)C2CCN(C(=O)c3ccc(Br)cc3)CC2)cc1 do in these assays?
PABP1 MLLE inh: -15; eIF4H FP inh: 0; APOBEC3A inh: -1; A3G deaminase: -2; PHOSPHO1 block: 25; PABP polyA inh: inactive

How did CC1(C)CC(O)C(C(O)c2cccc([N+](=O)[O-])c2)C(C)(C)N1 (stereo not given) do in these assays?
PABP1 MLLE inh: -6; eIF4H FP inh: 4; APOBEC3A inh: -2; A3G deaminase: -5; PHOSPHO1 block: -2; PABP polyA inh: inactive

How did CCN(CC)CCCC(C)NC(=O)c1cc(=O)c2ccccc2o1 (stereo not given) do in these assays?
PABP1 MLLE inh: -2; eIF4H FP inh: -9; APOBEC3A inh: 1; A3G deaminase: -4; PHOSPHO1 block: 32; PABP polyA inh: inconclusive

How did CCCCCCCC[n+]1c(C)n(-c2ccccc2)c2ccc(NC(C)=O)cc21 do in these assays?
PABP1 MLLE inh: -127; eIF4H FP inh: -3; APOBEC3A inh: 42*; A3G deaminase: 13; PHOSPHO1 block: -12; PABP polyA inh: inactive; APOBEC3A confirm: 70*; UDG ctr A3A: -3

What do the screens show for `COc1cccc(CN2C(=O)CCC2(C)C(=O)NCCc2ccc(OC)c(OC)c2)c1` (stereo not given)?
PABP1 MLLE inh: 1; eIF4H FP inh: -3; APOBEC3A inh: -2; A3G deaminase: -5; PHOSPHO1 block: 28; PABP polyA inh: inactive

How did C[N+](C)(C)CCN1C(=O)CSC1=O do in these assays?
PABP1 MLLE inh: -97; eIF4H FP inh: 5; APOBEC3A inh: 55*; A3G deaminase: 16; PHOSPHO1 block: 0; PABP polyA inh: inactive; APOBEC3A confirm: 48*; UDG ctr A3A: 6

Results for CCN1CCN(c2ccc(S(=O)(=O)N3CCOCC3)cc2NC(=O)C(C)Oc2ccc(Cl)cc2)CC1 (stereo not given) ?
PABP1 MLLE inh: -110; APOBEC3A inh: 56*; A3G deaminase: 11; APOBEC3A confirm: 44*; UDG ctr A3A: 2

How did Cc1nc(CN2C(=O)C3(CCC3)ON=C2c2cccc(Cl)c2)cs1 do in these assays?
PABP1 MLLE inh: 2

Results for CCN1CC2=C(OC(N)=C(C#N)C2c2cccs2)/C(=C/c2cccs2)C1 (stereo not given) ?
PABP1 MLLE inh: -31; eIF4H FP inh: inconclusive; APOBEC3A inh: 3; A3G deaminase: 0; PHOSPHO1 block: 4; PABP polyA inh: inconclusive

What do the screens show for `CC(=O)Nc1cc(C(=O)O)ccc1S(=O)(=O)c1ccc(C)cc1`?
PABP1 MLLE inh: 18; eIF4H FP inh: 3; APOBEC3A inh: 3; A3G deaminase: -8; PHOSPHO1 block: 18; PABP polyA inh: inactive

How did C=CCn1c(NC(=O)c2ccc(C)cc2)c(C#N)sc1=N do in these assays?
PABP1 MLLE inh: -125; eIF4H FP inh: 3; APOBEC3A inh: 56*; A3G deaminase: 24; PHOSPHO1 block: 96*; PABP polyA inh: inactive; APOBEC3A confirm: 71*; UDG ctr A3A: 1

How did O=C(Cn1c2[n+](c3ccc(C(F)(F)F)cc31)CCCCC2)Nc1ccc(Br)cc1 do in these assays?
PABP1 MLLE inh: -8; eIF4H FP inh: -4; APOBEC3A inh: 47*; A3G deaminase: 13; PHOSPHO1 block: -102; PABP polyA inh: inactive; APOBEC3A confirm: 14*; UDG ctr A3A: -3

Results for Nc1nc2c(s1)CCCCCCCCCC2 ?
PABP1 MLLE inh: -96; eIF4H FP inh: -6; APOBEC3A inh: 50*; A3G deaminase: 18; PHOSPHO1 block: -10; PABP polyA inh: inactive; APOBEC3A confirm: 38*; UDG ctr A3A: 2

How did CCOc1ccc(NC(=O)C2CCCN2C(=O)Oc2ccccc2)cc1 (stereo not given) do in these assays?
PABP1 MLLE inh: -143; APOBEC3A inh: 73*; A3G deaminase: 20; PHOSPHO1 block: 22; APOBEC3A confirm: 78*; UDG ctr A3A: -2

What do the screens show for `CCCn1c2c(c(=N)c3c1CCC3)CCCC2`?
PABP1 MLLE inh: -141; eIF4H FP inh: -12; APOBEC3A inh: 92*; A3G deaminase: 16; PHOSPHO1 block: 0; PABP polyA inh: inactive; APOBEC3A confirm: 77*; UDG ctr A3A: -1

How did O=Cc1cc(OCc2ccccc2)ccc1[B-](F)(F)F do in these assays?
PABP1 MLLE inh: 13

Screening data (PubChem BioAssay)
